Our source for the binding signal values is publication PMC7862700, “An all-to-all approach to the identification of sequence-specific readers for epigenetic DNA modifications on cytosine”.

What all share (assay): DAPPL (digital affinity profiling via proximity ligation, sequencing); 10 mM Tris-HCl pH 7.5, 50 mM NaCl, 1 mM DTT, 4% glycerol, room temperature, 30 min; GST-TFs on glutathione beads, 16-mer random dsDNA library, 0.1% formaldehyde crosslink after washing; high values mean tight binding
Assay [1] addresses T1, FEV (Homo sapiens, UniProt Q99581 1-238).
T1 sequence: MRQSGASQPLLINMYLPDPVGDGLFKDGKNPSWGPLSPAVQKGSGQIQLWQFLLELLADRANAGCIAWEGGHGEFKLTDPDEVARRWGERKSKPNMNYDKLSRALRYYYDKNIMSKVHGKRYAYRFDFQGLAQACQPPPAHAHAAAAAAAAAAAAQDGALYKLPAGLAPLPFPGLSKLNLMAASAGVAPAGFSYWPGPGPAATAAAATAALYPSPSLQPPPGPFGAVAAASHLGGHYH
The note with it: protein: recombinant; tags: N-terminal GST; dsDNA, one strand shown. In outline: (§1)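 GST fusions of human transcription factors were expressed in yeast and captured with glutathione beads. Once given DNA barcodes and pooled alongside a tag-only sample, they were incubated for 30 min at room temperature with 200 nmole of a random double-stranded 16-mer DNA library in Tris/NaCl/DTT/glycerol buffer, then washed, crosslinked (0.1% formaldehyde), proximity-ligated, PCR-amplified and sequenced on an Illumina NextSeq500. The binding signal of each hexamer is its read frequency for a factor divided by its frequency for the tag-only sample.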

Assay [2] has as its target ETV5 (Homo sapiens, UniProt P41161 1-510). The note with it: protein: recombinant; tags: N-terminal GST; dsDNA, one strand shown. In outline: as §1
For assay [3], the target named is HSF1 (Homo sapiens, UniProt Q00613 1-529). The note with it: protein: recombinant; tags: N-terminal GST; chain copies: 3; dsDNA, one strand shown. In outline:
as §1

Assay [4] deals with T2, SPIC (Homo sapiens, UniProt Q8N5J4 1-248).
T2 sequence: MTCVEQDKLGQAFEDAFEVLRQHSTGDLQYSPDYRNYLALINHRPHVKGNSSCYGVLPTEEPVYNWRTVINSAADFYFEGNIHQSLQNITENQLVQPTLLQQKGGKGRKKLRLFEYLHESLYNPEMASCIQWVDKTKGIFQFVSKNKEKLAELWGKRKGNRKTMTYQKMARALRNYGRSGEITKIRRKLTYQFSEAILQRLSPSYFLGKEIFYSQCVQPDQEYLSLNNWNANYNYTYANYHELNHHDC
The note with it: protein: recombinant; tags: N-terminal GST; dsDNA, one strand shown. In outline:
as §1

The target in assay [5] is ELF4 (Homo sapiens, UniProt Q99607 1-663). The note with it: protein: recombinant; tags: N-terminal GST; dsDNA, one strand shown. The method in brief: as §1
The target of assay [6] is T3, ELK4 (Homo sapiens, UniProt P28324-2 1-405).
T3 sequence: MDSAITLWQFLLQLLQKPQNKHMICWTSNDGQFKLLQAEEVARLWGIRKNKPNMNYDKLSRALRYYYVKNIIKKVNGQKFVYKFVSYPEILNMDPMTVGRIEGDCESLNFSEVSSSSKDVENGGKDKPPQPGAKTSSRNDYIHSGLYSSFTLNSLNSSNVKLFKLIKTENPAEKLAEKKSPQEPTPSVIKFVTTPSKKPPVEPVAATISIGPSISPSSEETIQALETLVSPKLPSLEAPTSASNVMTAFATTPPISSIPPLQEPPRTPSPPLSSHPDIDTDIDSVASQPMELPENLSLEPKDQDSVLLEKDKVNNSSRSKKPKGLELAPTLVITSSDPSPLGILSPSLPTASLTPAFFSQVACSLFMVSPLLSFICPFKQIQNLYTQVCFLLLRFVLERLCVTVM
The note with it: protein: recombinant; tags: N-terminal GST; dsDNA, one strand shown. In outline: as §1

Assay [7] concerns the target T4, ETV2 (Homo sapiens, UniProt O00321 1-342).
T4 sequence: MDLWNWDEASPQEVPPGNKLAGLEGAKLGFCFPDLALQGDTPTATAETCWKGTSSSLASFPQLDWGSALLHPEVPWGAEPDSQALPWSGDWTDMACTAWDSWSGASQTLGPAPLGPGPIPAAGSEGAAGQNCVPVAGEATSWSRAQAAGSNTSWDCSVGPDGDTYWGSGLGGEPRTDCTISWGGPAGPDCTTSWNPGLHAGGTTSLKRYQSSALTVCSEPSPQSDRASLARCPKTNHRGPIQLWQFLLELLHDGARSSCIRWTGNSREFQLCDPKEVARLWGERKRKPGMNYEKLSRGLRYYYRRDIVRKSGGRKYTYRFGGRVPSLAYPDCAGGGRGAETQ
The note with it: protein: recombinant; tags: N-terminal GST; dsDNA, one strand shown. The method in brief: as §1

Assay [8] concerns the target T5, ELF3 (Homo sapiens, UniProt P78545 1-371).
T5 sequence: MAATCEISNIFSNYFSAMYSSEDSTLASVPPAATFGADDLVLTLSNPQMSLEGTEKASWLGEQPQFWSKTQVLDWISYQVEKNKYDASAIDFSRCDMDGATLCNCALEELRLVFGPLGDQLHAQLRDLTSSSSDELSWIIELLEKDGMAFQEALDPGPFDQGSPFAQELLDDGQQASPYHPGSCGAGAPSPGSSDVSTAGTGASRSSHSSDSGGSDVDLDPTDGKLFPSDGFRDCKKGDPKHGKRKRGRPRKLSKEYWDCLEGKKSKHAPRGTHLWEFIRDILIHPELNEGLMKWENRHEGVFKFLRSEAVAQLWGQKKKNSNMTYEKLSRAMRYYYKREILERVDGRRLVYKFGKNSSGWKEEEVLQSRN
The note with it: protein: recombinant; tags: N-terminal GST; dsDNA, one strand shown. The method in brief:
as §1

Assay [9] addresses CRX (Homo sapiens, UniProt O43186 1-299). The note with it: protein: recombinant; tags: N-terminal GST; dsDNA, one strand shown. The method in brief:
as §1

Assay [10] has as its target ETV1 (Homo sapiens, UniProt P50549 1-477). The note with it: protein: recombinant; tags: N-terminal GST; dsDNA, one strand shown. The method in brief: as §1
For assay [11], the target named is T6, ERF (Homo sapiens, UniProt P50548 1-548).
T6 sequence: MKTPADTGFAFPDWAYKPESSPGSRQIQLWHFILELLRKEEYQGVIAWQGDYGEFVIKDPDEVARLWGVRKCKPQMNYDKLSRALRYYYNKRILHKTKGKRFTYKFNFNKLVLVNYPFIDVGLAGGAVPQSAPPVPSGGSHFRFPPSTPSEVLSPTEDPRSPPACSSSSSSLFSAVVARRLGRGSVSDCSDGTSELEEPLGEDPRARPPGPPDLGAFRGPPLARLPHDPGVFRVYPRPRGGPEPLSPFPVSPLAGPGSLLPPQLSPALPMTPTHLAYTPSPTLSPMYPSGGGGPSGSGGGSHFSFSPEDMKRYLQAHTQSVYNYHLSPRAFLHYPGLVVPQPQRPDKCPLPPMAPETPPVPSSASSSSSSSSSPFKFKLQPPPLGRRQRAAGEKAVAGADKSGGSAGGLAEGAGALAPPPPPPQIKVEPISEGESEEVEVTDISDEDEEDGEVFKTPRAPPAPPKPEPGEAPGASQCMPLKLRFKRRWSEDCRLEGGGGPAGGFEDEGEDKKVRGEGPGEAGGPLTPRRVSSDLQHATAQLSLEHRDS
The note with it: protein: recombinant; tags: N-terminal GST; dsDNA, one strand shown. The method in brief: as §1

Assay [12] addresses T7, ETV3L (Homo sapiens, UniProt Q6ZN32 1-361).
T7 sequence: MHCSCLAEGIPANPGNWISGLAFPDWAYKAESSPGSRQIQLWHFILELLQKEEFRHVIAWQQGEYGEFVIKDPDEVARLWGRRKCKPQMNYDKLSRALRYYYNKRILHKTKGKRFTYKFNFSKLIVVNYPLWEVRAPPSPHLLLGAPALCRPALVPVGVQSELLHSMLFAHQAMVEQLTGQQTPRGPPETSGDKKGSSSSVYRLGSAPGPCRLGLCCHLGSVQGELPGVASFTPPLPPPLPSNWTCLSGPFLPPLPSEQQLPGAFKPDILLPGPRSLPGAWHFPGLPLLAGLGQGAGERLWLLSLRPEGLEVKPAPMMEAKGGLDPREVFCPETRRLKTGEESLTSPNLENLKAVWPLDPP
The note with it: protein: recombinant; tags: N-terminal GST; dsDNA, one strand shown. In outline:
as §1

In assay [13] the target is T8, ETS2 (Homo sapiens, UniProt P15036 1-469).
T8 sequence: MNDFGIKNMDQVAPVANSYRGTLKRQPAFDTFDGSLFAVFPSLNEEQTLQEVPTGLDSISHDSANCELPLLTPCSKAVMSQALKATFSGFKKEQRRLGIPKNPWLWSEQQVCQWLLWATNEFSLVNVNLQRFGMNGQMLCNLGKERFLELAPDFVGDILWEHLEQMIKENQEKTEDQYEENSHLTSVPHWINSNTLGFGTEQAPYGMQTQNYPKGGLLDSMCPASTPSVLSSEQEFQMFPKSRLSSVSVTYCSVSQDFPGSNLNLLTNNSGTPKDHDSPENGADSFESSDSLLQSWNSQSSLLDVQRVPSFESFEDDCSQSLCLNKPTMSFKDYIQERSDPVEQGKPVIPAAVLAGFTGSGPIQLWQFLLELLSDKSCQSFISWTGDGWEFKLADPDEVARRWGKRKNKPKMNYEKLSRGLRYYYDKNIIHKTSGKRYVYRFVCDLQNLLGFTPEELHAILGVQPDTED
The note with it: protein: recombinant; tags: N-terminal GST; dsDNA, one strand shown. The method in brief:
as §1

In assay [14] the target is T9, SPDEF (Homo sapiens, UniProt O95238 1-335).
T9 sequence: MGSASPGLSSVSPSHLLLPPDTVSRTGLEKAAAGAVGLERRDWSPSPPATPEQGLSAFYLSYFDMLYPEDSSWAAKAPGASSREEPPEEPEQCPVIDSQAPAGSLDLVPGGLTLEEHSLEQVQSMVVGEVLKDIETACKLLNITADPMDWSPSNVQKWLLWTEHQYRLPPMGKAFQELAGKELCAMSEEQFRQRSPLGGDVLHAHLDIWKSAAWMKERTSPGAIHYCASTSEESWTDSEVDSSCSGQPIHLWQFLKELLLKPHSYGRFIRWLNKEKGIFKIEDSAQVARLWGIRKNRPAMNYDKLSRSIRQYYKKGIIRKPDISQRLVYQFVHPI
The note with it: protein: recombinant; tags: N-terminal GST; dsDNA, one strand shown. In outline: as §1

Assay [15] has as its target T10, ETV7 (Homo sapiens, UniProt Q9Y603 1-341).
T10 sequence: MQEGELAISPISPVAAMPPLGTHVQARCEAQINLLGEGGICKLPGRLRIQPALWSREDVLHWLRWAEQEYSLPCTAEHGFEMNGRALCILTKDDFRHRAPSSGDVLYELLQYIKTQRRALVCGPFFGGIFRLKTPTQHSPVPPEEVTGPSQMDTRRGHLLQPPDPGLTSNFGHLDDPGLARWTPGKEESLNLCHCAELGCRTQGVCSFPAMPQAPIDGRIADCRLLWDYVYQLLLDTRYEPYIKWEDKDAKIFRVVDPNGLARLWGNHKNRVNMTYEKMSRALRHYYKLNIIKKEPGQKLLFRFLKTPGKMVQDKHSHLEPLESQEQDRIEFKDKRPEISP
The note with it: protein: recombinant; tags: N-terminal GST; dsDNA, one strand shown. The method in brief:
as §1

The target in assay [16] is T11, ELF5 (Homo sapiens, UniProt Q9UKW6-2 1-255).
T11 sequence: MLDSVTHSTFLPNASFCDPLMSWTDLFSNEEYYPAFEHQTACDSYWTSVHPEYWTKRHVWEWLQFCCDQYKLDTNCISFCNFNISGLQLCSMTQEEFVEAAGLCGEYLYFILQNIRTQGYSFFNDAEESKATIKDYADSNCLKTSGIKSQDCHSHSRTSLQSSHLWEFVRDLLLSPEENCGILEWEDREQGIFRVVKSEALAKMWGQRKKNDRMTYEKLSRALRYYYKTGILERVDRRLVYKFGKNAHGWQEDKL
The note with it: protein: recombinant; tags: N-terminal GST; dsDNA, one strand shown. The method in brief: as §1

Assay [17] deals with T12, ETV3 (Homo sapiens, UniProt P41162-2 1-143).
T12 sequence: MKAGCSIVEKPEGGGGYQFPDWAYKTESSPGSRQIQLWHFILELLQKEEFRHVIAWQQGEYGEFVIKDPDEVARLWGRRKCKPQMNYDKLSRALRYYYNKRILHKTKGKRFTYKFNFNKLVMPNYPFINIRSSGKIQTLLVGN
The note with it: protein: recombinant; tags: N-terminal GST; dsDNA, one strand shown. The method in brief: as §1

Assay [18] deals with ETV6 (Homo sapiens, UniProt P41212 1-452). The note with it: protein: recombinant; tags: N-terminal GST; dsDNA, one strand shown. The method in brief: as §1
Sequence of ETV6 (P41212 whole entry): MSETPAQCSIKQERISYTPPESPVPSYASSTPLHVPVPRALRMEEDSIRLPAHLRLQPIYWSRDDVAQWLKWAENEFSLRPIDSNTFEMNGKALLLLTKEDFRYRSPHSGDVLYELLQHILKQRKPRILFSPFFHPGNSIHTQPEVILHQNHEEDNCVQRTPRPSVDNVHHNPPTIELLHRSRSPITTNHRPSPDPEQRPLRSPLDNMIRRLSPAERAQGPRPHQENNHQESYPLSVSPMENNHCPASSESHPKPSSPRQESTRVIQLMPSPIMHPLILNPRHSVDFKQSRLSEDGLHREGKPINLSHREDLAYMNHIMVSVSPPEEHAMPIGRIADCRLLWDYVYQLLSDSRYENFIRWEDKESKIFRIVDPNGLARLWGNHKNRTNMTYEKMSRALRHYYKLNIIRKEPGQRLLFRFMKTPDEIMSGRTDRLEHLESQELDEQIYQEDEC

Sequence of ETV5 (P41161 whole entry): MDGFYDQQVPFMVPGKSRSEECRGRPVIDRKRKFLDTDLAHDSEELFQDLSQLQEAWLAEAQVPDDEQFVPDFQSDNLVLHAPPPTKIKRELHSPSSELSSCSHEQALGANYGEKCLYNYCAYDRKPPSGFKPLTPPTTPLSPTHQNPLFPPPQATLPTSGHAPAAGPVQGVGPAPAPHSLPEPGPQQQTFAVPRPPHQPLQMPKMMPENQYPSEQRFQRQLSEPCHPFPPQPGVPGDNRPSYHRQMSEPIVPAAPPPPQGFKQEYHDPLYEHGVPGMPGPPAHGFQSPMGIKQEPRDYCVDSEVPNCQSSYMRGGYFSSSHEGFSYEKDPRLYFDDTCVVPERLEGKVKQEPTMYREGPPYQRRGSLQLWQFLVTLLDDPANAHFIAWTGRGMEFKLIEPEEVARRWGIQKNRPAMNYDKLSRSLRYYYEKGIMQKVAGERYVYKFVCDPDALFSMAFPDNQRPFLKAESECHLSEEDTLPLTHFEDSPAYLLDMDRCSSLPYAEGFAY
Sequence of HSF1 (Q00613 whole entry): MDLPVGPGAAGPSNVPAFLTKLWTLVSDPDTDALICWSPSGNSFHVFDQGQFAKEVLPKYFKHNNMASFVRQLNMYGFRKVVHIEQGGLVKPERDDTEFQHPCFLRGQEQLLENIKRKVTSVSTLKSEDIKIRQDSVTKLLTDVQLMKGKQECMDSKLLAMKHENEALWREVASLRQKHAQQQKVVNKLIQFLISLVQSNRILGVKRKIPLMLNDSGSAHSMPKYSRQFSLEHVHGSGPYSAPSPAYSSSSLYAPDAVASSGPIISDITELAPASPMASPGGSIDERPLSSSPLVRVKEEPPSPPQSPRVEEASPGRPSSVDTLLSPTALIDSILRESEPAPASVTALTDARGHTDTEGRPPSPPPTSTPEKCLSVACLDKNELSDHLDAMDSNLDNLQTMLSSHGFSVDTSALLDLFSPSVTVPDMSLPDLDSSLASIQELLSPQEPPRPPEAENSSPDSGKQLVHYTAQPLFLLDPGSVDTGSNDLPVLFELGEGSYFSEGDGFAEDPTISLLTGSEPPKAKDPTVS
Sequence of CRX (O43186 whole entry): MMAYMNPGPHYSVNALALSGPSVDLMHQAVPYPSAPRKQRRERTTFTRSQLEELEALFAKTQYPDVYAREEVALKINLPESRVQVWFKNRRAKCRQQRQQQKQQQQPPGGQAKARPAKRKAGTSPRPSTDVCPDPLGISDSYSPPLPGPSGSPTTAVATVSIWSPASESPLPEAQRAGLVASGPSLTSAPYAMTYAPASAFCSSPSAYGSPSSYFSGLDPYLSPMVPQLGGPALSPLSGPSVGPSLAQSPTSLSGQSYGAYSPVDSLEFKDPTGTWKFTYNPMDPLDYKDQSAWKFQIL
Sequence of ETV1 (P50549 whole entry): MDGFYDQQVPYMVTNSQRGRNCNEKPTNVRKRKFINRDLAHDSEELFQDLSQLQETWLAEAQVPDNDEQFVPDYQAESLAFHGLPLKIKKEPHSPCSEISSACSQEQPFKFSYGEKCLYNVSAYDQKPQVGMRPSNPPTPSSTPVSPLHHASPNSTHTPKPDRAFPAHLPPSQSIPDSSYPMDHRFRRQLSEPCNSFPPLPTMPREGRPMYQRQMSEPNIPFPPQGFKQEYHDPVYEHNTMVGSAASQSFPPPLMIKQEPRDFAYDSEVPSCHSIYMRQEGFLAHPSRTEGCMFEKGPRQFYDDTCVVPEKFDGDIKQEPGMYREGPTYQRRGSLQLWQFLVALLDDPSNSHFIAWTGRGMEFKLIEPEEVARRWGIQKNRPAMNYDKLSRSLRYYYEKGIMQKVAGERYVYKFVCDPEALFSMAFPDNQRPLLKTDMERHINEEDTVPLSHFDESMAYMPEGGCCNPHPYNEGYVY
Sequence of ELF4 (Q99607 whole entry): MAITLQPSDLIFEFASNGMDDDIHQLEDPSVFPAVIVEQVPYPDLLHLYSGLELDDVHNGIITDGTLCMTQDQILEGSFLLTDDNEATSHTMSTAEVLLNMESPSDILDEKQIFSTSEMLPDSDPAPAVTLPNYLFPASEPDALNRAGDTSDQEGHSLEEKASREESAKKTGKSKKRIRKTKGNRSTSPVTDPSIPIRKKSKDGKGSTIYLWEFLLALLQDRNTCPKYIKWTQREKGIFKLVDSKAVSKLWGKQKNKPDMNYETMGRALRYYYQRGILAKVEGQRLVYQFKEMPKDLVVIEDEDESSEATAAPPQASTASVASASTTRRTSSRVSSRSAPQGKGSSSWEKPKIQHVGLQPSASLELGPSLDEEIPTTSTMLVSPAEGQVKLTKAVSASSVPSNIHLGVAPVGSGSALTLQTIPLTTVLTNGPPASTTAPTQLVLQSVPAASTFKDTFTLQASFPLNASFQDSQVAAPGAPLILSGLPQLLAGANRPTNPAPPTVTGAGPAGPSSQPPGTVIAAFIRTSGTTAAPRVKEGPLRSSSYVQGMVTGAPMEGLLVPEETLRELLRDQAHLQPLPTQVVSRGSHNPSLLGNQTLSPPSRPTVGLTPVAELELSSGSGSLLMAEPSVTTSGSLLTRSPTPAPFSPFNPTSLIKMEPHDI

ATCCTC: the binding signal in assay [1] is 1.48 fold enrichment (6-mer frequency, TF over GST control); in assay [2], 1.46 fold enrichment (6-mer frequency, TF over GST control); in assay [3], 1.67 fold enrichment (6-mer frequency, TF over GST control); in assay [4] it was 1.31 fold enrichment (6-mer frequency, TF over GST control); in assay [5] it was 1.47 fold enrichment (6-mer frequency, TF over GST control); in assay [6], 1.39 fold enrichment (6-mer frequency, TF over GST control). The binding signal was 1.68 fold enrichment (6-mer frequency, TF over GST control) in assay [7]; 1.42 fold enrichment (6-mer frequency, TF over GST control) in assay [8]; 2.46 fold enrichment (6-mer frequency, TF over GST control) in [9]; 1.55 fold enrichment (6-mer frequency, TF over GST control) in assay [10]; 1.34 fold enrichment (6-mer frequency, TF over GST control) in assay [11]; 1.53 fold enrichment (6-mer frequency, TF over GST control) in assay [12]. Moreover, the binding signal was 1.41 fold enrichment (6-mer frequency, TF over GST control) in assay [13]; 1.56 fold enrichment (6-mer frequency, TF over GST control) in assay [14]; 1.46 fold enrichment (6-mer frequency, TF over GST control) in assay [15]; 1.95 fold enrichment (6-mer frequency, TF over GST control) in [16]; 1.51 fold enrichment (6-mer frequency, TF over GST control) in assay [17]; 1.37 fold enrichment (6-mer frequency, TF over GST control) in assay [18].
